Laboratory results published in PubChem BioAssay (Tox21).
Results filed as inconclusive are left out. Unmarked numbers belong to inactive results. Calls of active or inactive are those of the source. Calls follow the shape of the full dose curve.

Experiment: qHTS assay for small molecules that induce genotoxicity in human embryonic kidney cells expressing luciferase-tagged ATAD5 - cell viability (AID 651634); also: nearly all actives have a fitted effect of over 25% in size
Details: HEK293T ATAD5-luc cells viability, CellTiter-Fluor, 15.5 h; series mostly up to 83.3 µM; activity, negative = cytotoxicity: at the top concentration
Excerpt: National Center for Advancing Translational Sciences [NCATS]
NIH Chemical Genomics Center [NCGC]
U.S. Environmental Protection Agency [EPA]
National Institutes of Environmental Health Sciences [NIEHS]
National Toxicology Program [NTP]
U.S. Food and Drug Administration [FDA]
Enhanced Level of Genome Instability Gene 1 (ELG1; human ATAD5) protein levels increase in response to various types of DNA damage. Using a luciferase reporter-gene tagged with ElG1, a cell-based assay [developed by Kyungjae Myung, NHGRI, NIH] was used to measure the induction of ATAD5 in human embryonic kidney cells (HEK293T). So, increase in luciferase activity can be used to identify the compounds that cause genetic stress. In addition to genotoxicity, these cells were also used to test for cytotoxicity by measuring the protease activity within live cells.
Tox21 Assay Protocol Summary:
For cytotoxicity screening, 2,000 cells in 5 uL/well were dispensed into white, solid-bottom 1536-well plates using a Multidrop Combi (Thermo Scientific) dispenser. Following transfer of 23 nL compound or DMSO vehicle by a pin tool, the plates were incubated 15.5 hr at 37C and 5% CO2. 1 ul CellTiter-Fluor reagent (Promega, Madison, WI) was then added to each plate and following 30 min incubation at 37C, fluorescence intensity was quantified on a ViewLux CCD-based plate reader.
% is scaled to controls: 0 for no effect and ±100 for the full control effect; potency is read from the fitted curve at half-maximal effect.

Q: With `COc1cc(Cl)c(OC)cc1Cl` as the molecule, how does the “activity, negative = cytotoxicity” value read?
A: The value was 17.1%.

Q: Which “activity, negative = cytotoxicity” value does the source give for `CCOc1nc(F)cc2nc(S(=O)(=O)Nc3c(Cl)cccc3Cl)nn12` here?
A: The value was -8.88%.

Q: For `N#CCC#N`, which “activity, negative = cytotoxicity” value is on record?
A: Its value is 9.31%.

Q: For `Cc1c(F)c(F)c(COC(=O)C2C(/C=C(\Cl)C(F)(F)F)C2(C)C)c(F)c1F` (stereo not given), which “activity, negative = cytotoxicity” value is on record?
A: Its value is 18.3%.

Q: With `COc1nn(CSP(=S)(OC)OC)c(=O)s1` as the molecule, how does the “activity, negative = cytotoxicity” value read?
A: Its value is -23.8%.

Q: Which “activity, negative = cytotoxicity” value does the source give for `CC1C(=O)C[C@]2(C(C)C)C[C@H]12` (stereo not given in full) here?
A: Its value is 23.4%.

Q: Which “activity, negative = cytotoxicity” value does the source give for `Clc1ccc(C(OCCN2CCCCC2)c2ccccc2)cc1` (stereo not given) here?
A: Its value is 3.09% [at 39.1 µM].

Q: With `Nc1ccc([N+](=O)[O-])cc1[N+](=O)[O-]` as the molecule, how does the Potency read?
A: The Potency was 15 µM (active).

Q: For `COc1nn(C(=O)NS(=O)(=O)c2ccccc2OC(F)(F)F)c(=O)n1C`, which “activity, negative = cytotoxicity” value is on record?
A: Its value is -18.5%.

Q: For `Brc1ccc(Oc2ccccc2)cc1`, which Potency is on record?
A: Its Potency is “inactive”.

Q: With `Cc1cc(=O)[nH]o1` as the molecule, how does the “activity, negative = cytotoxicity” value read?
A: Its value is 8.73% [at 95.3 µM].

Q: Which “activity, negative = cytotoxicity” value does the source give for `COC(=O)C(C)N(C(=O)Cc1ccccc1)c1c(C)cccc1C` (stereo not given) here?
A: Its value is 18.2%.

Q: For `CC1CC(CC2CCC(N)C(C)C2)CCC1N` (stereo not given), which “activity, negative = cytotoxicity” value is on record?
A: The value was -4.8% [at 95.3 µM].

Q: Which “activity, negative = cytotoxicity” value does the source give for `ClCc1ccccc1` here?
A: Its value is 11.3%.

Q: With `C=CCOC(C)=O` as the molecule, how does the “activity, negative = cytotoxicity” value read?
A: Its value is 10.4%.

Q: With `C/C=C/C=O` as the molecule, how does the “activity, negative = cytotoxicity” value read?
A: The value was 11.1%.

Q: With `O=NN1CCNCC1` as the molecule, how does the “activity, negative = cytotoxicity” value read?
A: Its value is 19.9% [at 95.3 µM].

Q: Which “activity, negative = cytotoxicity” value does the source give for `O=C(N[C@H](c1ccccc1)[C@@H]1CN2CCC1CC2)c1c(Cl)ccc(C(F)(F)F)c1Cl` here?
A: The value was -13.8% [at 95.3 µM].

Q: Which “activity, negative = cytotoxicity” value does the source give for `Cl/C=C\C[N+]12CN3CN(CN(C3)C1)C2` here?
A: Its value is -16.1%.

Q: For `COCCOCCO`, which “activity, negative = cytotoxicity” value is on record?
A: Its value is 16.3%.

Q: With `C=CC[C@]1(O)CC[C@H]2[C@@H]3CCC4=CC(=O)CCC4=C3C=C[C@@]21C` as the molecule, how does the “activity, negative = cytotoxicity” value read?
A: The value was 16.3%.

Q: Which “activity, negative = cytotoxicity” value does the source give for `C=CC(=O)OCCCCO` here?
A: Its value is -9.01%.

Q: Which “activity, negative = cytotoxicity” value does the source give for `BrCC(Br)C1CCC(Br)C(Br)C1` (stereo not given) here?
A: Its value is -4.19%.

Q: For `CCN(C)N=O`, which “activity, negative = cytotoxicity” value is on record?
A: Its value is 9.87%.

Q: Which Potency does the source give for `CCOP(=O)(OCC)Oc1ccc([N+](=O)[O-])cc1` here?
A: Its Potency is “inactive”.

Q: Which Potency does the source give for `Cn1sc(Cl)cc1=O` here?
A: The Potency was “inactive”.

Q: With `Clc1cc(C(Cl)(Cl)Cl)cnc1Cl` as the molecule, how does the “activity, negative = cytotoxicity” value read?
A: Its value is -27.5%.

Q: With `O=S1(=O)OC(c2cc(Br)c(O)c(Br)c2)(c2cc(Br)c(O)c(Br)c2)c2ccccc21` as the molecule, how does the Potency read?
A: The Potency was 25 µM (active).

Q: With `CN(N=O)c1ccc([N+](=O)[O-])cc1` as the molecule, how does the “activity, negative = cytotoxicity” value read?
A: Its value is -7.98%.

Q: Which “activity, negative = cytotoxicity” value does the source give for `O=Cc1ccc(Cl)cc1Cl` here?
A: The value was -5.68% [at 95.3 µM].

Q: Which “activity, negative = cytotoxicity” value does the source give for `OCCCBr` here?
A: The value was 20.2%.

Q: With `OC(c1ccc(Cl)cc1)(c1ccc(Cl)cc1)c1cccnc1` as the molecule, how does the “activity, negative = cytotoxicity” value read?
A: Its value is -4.2%.

Q: With `II` as the molecule, how does the “activity, negative = cytotoxicity” value read?
A: The value was -6.61%.

Q: Which “activity, negative = cytotoxicity” value does the source give for `O=C(CBr)c1ccccc1` here?
A: Its value is 12.2% [at 95.3 µM].

Q: Which “activity, negative = cytotoxicity” value does the source give for `CCOC(=O)COc1cc(-c2nn(C)c(OC(F)F)c2Cl)c(F)cc1Cl` here?
A: Its value is 5.14%.

Q: Which Potency does the source give for `O=[N+]([O-])C(Br)(CO)CO` here?
A: Its Potency is “inactive”.

Q: With `Clc1ccc(C2(Cn3cncn3)CC(Br)CO2)c(Cl)c1` (stereo not given) as the molecule, how does the “activity, negative = cytotoxicity” value read?
A: Its value is 12.7%.

Q: Which “activity, negative = cytotoxicity” value does the source give for `COC1=CC(=O)O[C@@H](CCc2ccccc2)C1` here?
A: Its value is 30.3% [at 95.3 µM].

Q: With `CN1C(=O)C(O)N=C(c2ccccc2)c2cc(Cl)ccc21` (stereo not given) as the molecule, how does the Potency read?
A: The Potency was “inactive”.

Q: Which “activity, negative = cytotoxicity” value does the source give for `C=CC(=O)OC` here?
A: Its value is -1.86% [at 95.3 µM].
